Screening results (PubChem BioAssay)
POLK inh = DNA polymerase kappa (human) inhibition; Potency, µM (series often up to 107 µM), for the others: at the top dose activity, negative = inhibition, most hits filed as inhibitors; AID 588579; actives 0.53% (n = 400,000); purified Pol kappa, fluorescent DNA synthesis assay, 10 min; Q9UBT6; also: potency is read from the fitted curve at half-maximal effect; % is scaled to controls: 0 for no effect and ±100 for the full control effect
Target sequence (Q9UBT6 whole entry, looked up): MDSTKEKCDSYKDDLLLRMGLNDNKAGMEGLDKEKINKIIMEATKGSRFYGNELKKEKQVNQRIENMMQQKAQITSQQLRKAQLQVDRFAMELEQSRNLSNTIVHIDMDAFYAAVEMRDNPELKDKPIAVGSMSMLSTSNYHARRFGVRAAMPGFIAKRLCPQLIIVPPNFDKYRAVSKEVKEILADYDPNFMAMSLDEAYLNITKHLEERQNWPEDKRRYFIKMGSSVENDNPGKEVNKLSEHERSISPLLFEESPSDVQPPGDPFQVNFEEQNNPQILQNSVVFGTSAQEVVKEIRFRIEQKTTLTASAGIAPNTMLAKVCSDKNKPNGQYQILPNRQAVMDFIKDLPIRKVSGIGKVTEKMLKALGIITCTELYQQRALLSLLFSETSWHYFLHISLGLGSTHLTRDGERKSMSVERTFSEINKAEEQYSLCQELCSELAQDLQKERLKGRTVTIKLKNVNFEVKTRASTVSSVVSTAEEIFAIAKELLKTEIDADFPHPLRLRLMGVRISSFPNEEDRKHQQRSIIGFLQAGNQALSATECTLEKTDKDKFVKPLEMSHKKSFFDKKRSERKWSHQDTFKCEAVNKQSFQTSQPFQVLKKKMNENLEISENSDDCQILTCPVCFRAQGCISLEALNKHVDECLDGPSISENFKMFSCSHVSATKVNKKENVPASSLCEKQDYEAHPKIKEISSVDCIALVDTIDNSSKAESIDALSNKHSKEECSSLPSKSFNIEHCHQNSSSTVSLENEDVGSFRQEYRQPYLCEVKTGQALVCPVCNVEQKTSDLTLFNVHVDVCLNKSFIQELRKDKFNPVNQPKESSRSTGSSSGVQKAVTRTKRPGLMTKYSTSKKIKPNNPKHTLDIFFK
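Here, compound and 10 nM enzyme are combined for 15 min at room temperature; adding 50 nM substrate (final) starts DNA synthesis, tracked by fluorescence at 0 and 10 min against buffer-only wells.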
WRN inhibitor = WRN helicase (human) inhibition; WRN helicase unwinding, fluorescent forked duplex, kinetic; Potency, µM (doses to about 114 µM), for the others: top-dose activity change, negative = inhibition, usual class: inhibitors; actives 0.46% (n = 360,000); also: potency is read from the fitted curve at half-maximal effect; % is scaled to controls: 0 for no effect and ±100 for the full control effect; nearly all actives have a fitted effect of over 55% in size
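Fluorescence dequenching readout, ex 525 nm/em 598 nm, kinetic mode: forked duplex DNA (100 nM final) with adjacent fluorophore and quencher unwound by WRN (20 nM final) with 2 mM ATP. Compound preincubation 15 min, room temperature.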
POLB inh = inhibitors of human DNA polymerase beta. Pol beta primer extension/strand displacement, fluorescence kinetic. P06746. actives 1.3% (n = 340,000). AID 485314. Potency, µM (titrated, usually from 114 µM), for the others: at the highest dose activity change, negative = inhibition, hits mostly inhibitors; also: potency is read from the fitted curve at half-maximal effect; % is scaled to controls: 0 for no effect and ±100 for the full control effect
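Human Pol beta at 10 nM; strand-displacement substrate 50 nM final. Compound exposure 15 min at room temperature before start, reaction 10 min at room temperature.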
Pol eta inh = DNA polymerase eta (human) inhibition. actives 1.2% (n = 390,000). recombinant Pol eta, fluorescent DNA replication assay. Q9Y253. Potency, µM (top dose mostly 114 µM), without a hit: top-dose activity change, negative = inhibition, usual class: inhibitors; also: potency is read from the fitted curve at half-maximal effect; % is scaled to controls: 0 for no effect and ±100 for the full control effect
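Pol eta (10 nM) was preincubated with compounds for 15 min at room temperature, after which fluorescent replication substrate (50 nM final) was added to start the reaction. Fluorescence was read kinetically at 0 and 10 min.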
POLI inh = DNA polymerase iota (human) inhibition; Pol iota fluorescent replication assay, 10 min; Potency, µM (titrated, usually from 115 µM), inactives show top-dose activity, negative = inhibition, actives largely listed as inhibitors; actives 1% (n = 390,000); also: potency is read from the fitted curve at half-maximal effect
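Pol iota at 10 nM preincubated 15 min with compounds at room temperature; reaction started with fluorescent substrate, 50 nM final. Fluorescence read kinetically at 0 and 10 min; buffer-only wells as negative control.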
PI5P4Ka inh = inhibitors of human PI5P4K alpha | P48426 | PI5P4Kalpha enzyme, ADP-Glo luminescence, 60 min; hits give low values | max response, % | actives 1.2% (n = 330,000) | AID 652105; active = max response of -50% or lower; inconclusive = between -30% and -50%; inactive = -30% or higher; also: value at the top dose of about 77 µM; % is scaled to controls: 0 for no effect and ±100 for the full control effect
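Quantitative HTS of the MLSMR library against PI5P4Kalpha with substrate. ATP added last at 5 microM final; room temperature, 60 minutes. Remaining ATP depleted, ADP converted and read as luminescence.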
TbPGK inh = blocks T. brucei phosphoglycerate kinase; Potency, µM (titrated, usually from 57.5 µM), for the others: at the highest dose activity change, negative = inhibition, hits mostly inhibitors; shares compounds with POLK inh; TbPGK coupled GAPDH assay, Kinase-Glo luminescence; actives 79% (n = 500); AID 686980; also: potency is read from the fitted curve at half-maximal effect; % is scaled to controls: 0 for no effect and ±100 for the full control effect; nearly all actives have a fitted effect of over 65% in size
POLI cherry-pick = Inhibitors of human DNA polymerase iota, confirmation; shares compounds with POLK inh; Pol iota primer extension, TAMRA/BHQ fluorescence; Potency, µM, hits mostly inhibitors; actives 77% (n = 1,500); also: potency is read from the fitted curve at half-maximal effect
* = called active by the depositor; ? = inconclusive; nt = no result shown; [ ] = another dose, or the depositor's remark. This is a sample that favours compounds with a hit; in the whole collection about 2.8% have one here. Unless noted, calls follow the shape of the dose curve; as a rule, active = well fitted curve in the direction sought with a large enough effect; inconclusive = small, poorly fitted or top-dose-only effect, or another doubt; inactive = no such curve, though single readings can be large; an effect the other way counts as inactive or inconclusive.

SMILES	POLK inh	WRN inhibitor	POLB inh	Pol eta inh	POLI inh	PI5P4Ka inh	TbPGK inh	others
COC(=O)c1cccc(NC(=O)c2nsc3ccccc23)c1	-13%	nt	0%	nt	-28%	nt	nt
O=C(COC(=O)c1ccccc1[N+](=O)[O-])c1ccc2c(c1)OCO2	-10%	-26%	nt	?	41%	-20	9.2µM*
COc1ccc(-n2nc(C(=O)Nc3ccc(OC)c(OC)c3)c3c4ccccc4n(C)c3c2=O)cc1	-10%	-21%[11.6 µM]	-22%	?	?	-2	nt	POLI cherry-pick=4.7*
Cc1cc(NC(=O)c2cncc(Br)c2)ccc1NC(=O)c1cc2ccccc2o1	-12%	-11%[11.6 µM]	?	50µM*	?	1	nt	POLI cherry-pick=?
COC(=O)c1ccc(-n2c(/C=C/c3cc(OC)c(OC)c(OC)c3)nc3cc(Cl)ccc3c2=O)cc1	-11%[60.1 µM]	nt	0%	-11%	1%	nt	nt
CCCCOC(=O)c1ccc(Nc2nc3ccc(C)cc3n3cnnc23)cc1	-1%	nt	8%	-22%	1%	nt	nt
c1ccc(C2=NNC(=NC3CC3)SC2)cc1	-9%[60.1 µM]	0%	11%	-1%	?	nt	16µM*
O=C(CSCc1ccccc1)N1CCN(S(=O)(=O)c2cccc(F)c2)CC1	-12%	6%	nt	-14%	31%	4	nt
COc1ccc(/C=N/Nc2nc(=O)[nH]nc2C)cc1[N+](=O)[O-]	-16%	-10%	-7%	-2%	38%	6	nt
CCCCCC(=O)Nc1cc(S(=O)(=O)O)cc2cc(S(=O)(=O)O)cc(O)c12	1.4µM*	6.3µM*	nt	-99%	1µM*	-86*	0.23µM*
CCOC(=O)CNC(=O)N1CCCC(C(=O)c2ccccc2SC)C1 (stereo not drawn)	12%	3%	?	-13%	22%	3	nt
COc1ccccc1C1CC(c2ccc(NS(C)(=O)=O)cc2)=NN1C(=O)c1ccccc1 (stereo not drawn)	-5%	-3%	0%	-10%	12%	3	nt
COc1ccc(/C=C2/SC(=S)N(CCC(=O)O)C2=O)cc1	-13%	-18%	22%	-9%	-5%[58.9 µM]	nt	nt
O=C(O)CSCC(=O)Nc1ccc(-c2nc3ccccc3s2)cc1	-12%	-12%[11.6 µM]	?	45µM*	-1%	?	?
CC(C)(C)OC(=O)N1CCc2onc(-c3ccc(Br)cc3)c2C1=O	nt	-6%	nt	-10%	nt	2	nt
C(=C\c1ccc2nncn2c1)/c1ccccc1	nt	-12%[57.1 µM]	nt	nt	nt	?	nt
CCOc1ccc(/C=C/c2ccnc3ccccc23)cc1OCC	-10%	nt	nt	nt	?	nt	nt
O=C(O)c1ccc(N/N=C/c2ccc(-c3cc(Cl)ccc3Cl)o2)cc1	-13%	-31%	?	79µM*	?	-10	nt	POLI cherry-pick=?
CCC(=O)N1c2ccccc2CC1C(=O)NCCCN1CCN(c2ccc(OC)cc2)CC1 (stereo not drawn)	-1%[60.1 µM]	nt	-16%	-10%	31%	nt	-1%
CC1(C)C(=O)Nc2ccccc2N1C(=O)COC(=O)Cc1ccc(Cl)c(Cl)c1	-16%	0%[11.6 µM]	nt	-9%	?	-26	nt
Cc1cc(-c2n[nH]c(=S)n2/N=C/c2ccc(C)o2)n[nH]1	-2%	6%	-1%	-12%	-20%	0	nt
O=C1Nc2ccccc2/C1=C\C(=O)c1ccccc1	-8%[60.1 µM]	-10%	21%	-1%	?	1	nt
COc1ccc(-c2cc3c(nn2)-c2ccccc2C3=O)cc1	-3%	-4%	37%	-21%	187%	?	4.6µM*
